# Results published in PubChem BioAssay (NCATS).
# Values without a mark were called inactive. Records with an inconclusive call do not appear. Entries that show only a call come without a potency. The source made the active and inactive calls. The call rests on the fitted dose curve; in most records, active means well fitted curve in the direction sought with a large enough effect; inconclusive means small, poorly fitted or top-dose-only effect, or another doubt; inactive means no such curve, though single readings can be large; an effect the other way counts as inactive or inconclusive.
# What was measured:
# [1] = KB-8-5-11 P-gp reporter qHTS against the NCATS DSHEA and TCM libraries (AID 1919977)
# In short: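 CellTiter-Glo luminescence after ~72 h exposure at 37C gave viability of KB-8-5-11 cells, the P-gp-overexpressing subline. Substances were titrated; colchicine was omitted from assay medium.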
# [2] = HepG2 viability counterscreen (readout 2: ATP content) against the NCATS DSHEA and TCM libraries (AID 1794840);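 further: HepG2 cells exposed to substances for about 24 h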
# In short: (§1)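 1,000 HepG2 cells/well, 4 h attach; compounds ~24 h, 37C/5% CO2. Readout 1: GF-AFC 25 uM final, 30 min, fluorescence 380/510 nm. Readout 2: CellTiter-Glo, 30 min RT, luminescence.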
# [3] = HepG2 viability counterscreen (readout 1: protease activity) against the NCATS DSHEA and TCM libraries (AID 1794841);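 further: cells exposed to compounds for about 24 h before the protease read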
# In short: as §1
# [4] = target: Cytochrome P450 3A4 (Homo sapiens) (UniProt P08684); assay: qHTS for inhibitors of CYP3A4 against the NCATS DSHEA and TCM libraries (AID 1919971);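 further: inhibition lowers luminescence from luciferin made by CYP3A4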
# In short: (§2)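 Concentration-response screening with isoform-matched pro-luciferin substrates. The CYP reaction was initiated by NADPH regenerating solution and ran 30-45 min in darkness at room temperature.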
# [5] = target: Cytochrome P450 2C9 (Homo sapiens) (UniProt P11712); assay: qHTS for inhibitors of CYP2C9 against the NCATS DSHEA and TCM libraries (AID 1919973);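 further: luminogenic pro-luciferin CYP2C9 substrate turned into luciferin with NADPH regeneration; series mostly up to about 34 µM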
# In short: as §2
# [6] = target: Cytochrome P450 2C19 (Homo sapiens) (UniProt P33261); assay: qHTS for inhibitors of CYP2C19 against the NCATS DSHEA and TCM libraries (AID 1919974);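 further: luminescence from luciferin released by CYP2C19 oxidation of a pro-luciferin substrate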
# In short: as §2
# [7] = KB-3-1 P-gp reporter qHTS against the NCATS DSHEA and TCM libraries (AID 1919975)
# In short: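 CellTiter-Glo luminescence viability readout; KB-3-1 parental cells, 500/well, attached ~4 h, then compound for ~72 h, 37C, 5% CO2. Bortezomib intraplate control.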
# [8] = qHTS Counterscreen for compound interference against the NCATS DSHEA and TCM libraries (AID 1919978); conditions: firefly luciferase detection reagent interference, luminescence;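 further: compounds preincubated with 1 µM D-luciferin or buffer before detection reagent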
# In short: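 Luminescence counterscreen for detection-kit interference: compounds at 19.5 nM–39.8 uM final, 15 min RT with 1 uM D-luciferin or buffer only; detection reagent added, 30 min RT, then read.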
# [9] = Dual reporter qHTS for agonist of Pregnane X Receptor (hPXR) against the NCATS DSHEA and TCM libraries: Fluorescence readout (AID 1920058)
# In short: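 Cells were plated at 2000 per well and allowed to attach for 5 h. Test substances were pinned in and incubated roughly 24 h. CellTiter-Fluor was then added and fluorescence measured after 1 h.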
# [10] = target: Nuclear receptor subfamily 1 group I member 2 (Homo sapiens) (UniProt O75469); assay: Dual reporter qHTS for agonist of Pregnane X Receptor (hPXR) against the NCATS DSHEA and TCM libraries: Luminescence readout (AID 1920059)
# In short: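 hPXR-LucHepG2 cells in phenol red-free DMEM with 5% charcoal-stripped FBS, 2000 cells/well, attached 5 h, then exposed 24 h at 37C to compounds; rifampicin as positive agonist control (2.8 nM–92 uM). Luciferase luminescence read.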
# [11] = target: Nuclear receptor subfamily 1 group I member 2 (Homo sapiens) (UniProt O75469); assay: Dual reporter qHTS for antagonist of Pregnane X Receptor (hPXR) against the NCATS DSHEA and TCM libraries: Luminescence Readout (AID 1920060);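 further: HepG2 cells carrying hPXR luciferase reporter stimulated with rifampicin at 2 µM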
# In short: (§3)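 HepG2 hPXR-Luc, 2000 cells/well, charcoal-stripped FBS medium; 5 h attach; RIF 2 uM final; 24 h 37C/5% CO2; CellTiter-Fluor 1 h, fluor 405/540; ONE-Glo 30 min RT, lum.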
# [12] = Dual reporter qHTS for antagonist of Pregnane X Receptor (hPXR) against the NCATS DSHEA and TCM libraries: Fluorescence Readout (AID 1920061)
# In short: as §3
# Sequence of Nuclear receptor subfamily 1 group I member 2 (Homo sapiens) (O75469 whole entry, looked up): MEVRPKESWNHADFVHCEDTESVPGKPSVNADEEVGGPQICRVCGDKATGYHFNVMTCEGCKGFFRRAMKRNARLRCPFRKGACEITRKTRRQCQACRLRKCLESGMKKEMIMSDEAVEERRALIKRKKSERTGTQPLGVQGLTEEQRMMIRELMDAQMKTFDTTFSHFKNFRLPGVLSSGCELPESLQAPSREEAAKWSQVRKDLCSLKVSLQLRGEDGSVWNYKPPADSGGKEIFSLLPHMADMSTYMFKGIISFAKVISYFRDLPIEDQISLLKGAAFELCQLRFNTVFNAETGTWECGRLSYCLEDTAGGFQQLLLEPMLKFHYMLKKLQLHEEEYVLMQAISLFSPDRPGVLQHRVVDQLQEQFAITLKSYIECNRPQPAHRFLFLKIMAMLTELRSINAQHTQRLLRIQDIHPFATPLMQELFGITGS
# Sequence of Cytochrome P450 2C9 (Homo sapiens) (P11712 whole entry, looked up): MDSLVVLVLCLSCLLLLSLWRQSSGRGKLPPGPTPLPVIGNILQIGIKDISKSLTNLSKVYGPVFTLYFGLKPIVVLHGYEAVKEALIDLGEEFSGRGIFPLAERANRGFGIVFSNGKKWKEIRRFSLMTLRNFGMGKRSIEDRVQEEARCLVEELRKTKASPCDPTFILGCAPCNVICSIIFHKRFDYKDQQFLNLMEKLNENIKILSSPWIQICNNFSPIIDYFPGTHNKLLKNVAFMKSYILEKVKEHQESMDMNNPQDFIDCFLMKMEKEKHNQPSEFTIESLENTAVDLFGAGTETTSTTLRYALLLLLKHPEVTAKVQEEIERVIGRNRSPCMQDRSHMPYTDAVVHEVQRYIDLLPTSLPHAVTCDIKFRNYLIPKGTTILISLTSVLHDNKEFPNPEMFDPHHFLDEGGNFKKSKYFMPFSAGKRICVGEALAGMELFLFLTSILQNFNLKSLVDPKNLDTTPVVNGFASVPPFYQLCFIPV
# Sequence of Cytochrome P450 3A4 (Homo sapiens) (P08684 whole entry, looked up, canonical isoform): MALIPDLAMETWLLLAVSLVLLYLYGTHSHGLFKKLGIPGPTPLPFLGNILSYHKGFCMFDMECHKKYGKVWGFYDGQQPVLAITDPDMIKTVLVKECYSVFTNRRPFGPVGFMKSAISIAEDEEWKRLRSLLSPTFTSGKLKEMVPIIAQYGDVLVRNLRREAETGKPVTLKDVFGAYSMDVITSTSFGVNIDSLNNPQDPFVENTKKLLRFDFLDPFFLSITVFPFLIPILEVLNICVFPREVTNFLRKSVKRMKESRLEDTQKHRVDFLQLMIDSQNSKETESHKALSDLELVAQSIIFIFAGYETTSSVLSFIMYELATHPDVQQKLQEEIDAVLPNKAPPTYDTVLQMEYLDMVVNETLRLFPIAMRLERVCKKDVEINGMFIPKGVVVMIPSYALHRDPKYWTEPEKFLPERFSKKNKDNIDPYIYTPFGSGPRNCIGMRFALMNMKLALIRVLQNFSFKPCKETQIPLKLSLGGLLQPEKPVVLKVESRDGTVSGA
# Sequence of Cytochrome P450 2C19 (Homo sapiens) (P33261 whole entry, looked up): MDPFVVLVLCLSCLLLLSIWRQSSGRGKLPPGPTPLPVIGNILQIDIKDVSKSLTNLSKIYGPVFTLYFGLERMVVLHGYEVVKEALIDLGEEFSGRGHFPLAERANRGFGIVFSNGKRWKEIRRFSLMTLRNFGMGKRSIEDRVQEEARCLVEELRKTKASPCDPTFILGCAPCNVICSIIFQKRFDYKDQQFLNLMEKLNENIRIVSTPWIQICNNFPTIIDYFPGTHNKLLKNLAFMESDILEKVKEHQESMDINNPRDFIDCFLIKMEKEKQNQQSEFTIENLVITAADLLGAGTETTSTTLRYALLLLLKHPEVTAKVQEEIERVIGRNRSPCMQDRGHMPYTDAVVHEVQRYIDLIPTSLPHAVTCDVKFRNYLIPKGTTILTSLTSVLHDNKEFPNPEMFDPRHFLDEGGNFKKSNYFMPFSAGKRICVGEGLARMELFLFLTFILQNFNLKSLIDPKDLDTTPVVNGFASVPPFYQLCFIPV
smiles,measurement,setting,value
CC(C)=CCC[C@](C)(OC1OC(COC2OCC(O)C(O)C2O)C(O)C(O)C1O)[C@H]1CC[C@]2(C)[C@@H]1[C@H](O)C[C@@H]1[C@@]3(C)CC[C@H](OC4OC(CO)C(O)C(O)C4OC4OC(CO)C(O)C(O)C4O)C(C)(C)[C@@H]3CC[C@]12C (stereo partly specified),Potency,[1],inactive
CC/C=C\C/C=C\C/C=C\CCCCCCCC(=O)O,Potency,[1],inactive
C=C1[C@H]2CC[C@H](C(=O)O)[C@@]23CC[C@H](C3)C1(C)C,Potency,[1],inactive
CC/C=C\C/C=C\C/C=C\C/C=C\CCCCC(=O)O,"activity change, negative = inhibition",[1],-0.921% [at 3.26 µM]
OCCc1ccc(O)cc1,Potency,[1],inactive
O=C(O)CC(O)(C(=O)O)C(O)C(=O)O (stereo unspecified),Potency,[1],inactive
O=S(=O)(O)O,outcome,[2],inactive
same,outcome,[3],inactive
same,Potency,[4],inactive
same,Potency,[5],inactive
same,Potency,[6],inactive
same,outcome,[7],inactive
same,Potency,[1],inactive
same,max response,[8],-1.96%
same,outcome,[9],inactive
same,Potency,[10],inactive
same,outcome,[11],inactive
same,outcome,[12],inactive
CC(C)=CCC[C@](C)(O)[C@H]1CC[C@]2(C)[C@@H]1[C@H](O)CC1[C@@]3(C)CC[C@H](O)C(C)(C)[C@@H]3[C@@H](O[C@@H]3O[C@H](CO)[C@@H](O)[C@H](O)[C@H]3O[C@@H]3O[C@H](CO)[C@@H](O)[C@H](O)[C@H]3O)C[C@]12C (stereo partly specified),Potency,[1],inactive
CCCCC/C=C/C(=O)CCc1ccc(O)c(OC)c1,Potency,[1],inactive
CCCCCCC/C=C/C(=O)CCc1ccc(O)c(OC)c1,Potency,[1],inactive
